Consider three compounds from PubChem BioAssay.

Assay [1] can be described thus: rapamycin-like changes in RPL19A-GFP expression – cell-based, S. cerevisiae, multiplex flow cytometry, primary screen (AID 1862; in the data active = percent of DMSO control GFP below about 86%;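 also: lower values mimic rapamycin by blocking the RPL19A rise seen in DMSO cells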). Conditions: S. cerevisiae RPL19A-GFP strain, flow cytometry fluorescence, 3 h; at 10 µM; stronger effect = lower value.
Assay [2] in a line: TOR pathway GLN3 branch reporter MEP2-GFP changes – S. cerevisiae, multiplex flow cytometry, primary screen (AID 1867;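 active = GFP response, as percent of the DMSO control, above the screen-wide mean plus 3 SD, about 139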;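 also: median GFP channel fluorescence of barcode-gated MEP2-GFP cells measured by flow cytometry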). The conditions noted are these: S. cerevisiae MEP2-GFP strain, 3 h, at 10 µM, stronger effect = higher value. (In general: Flow cytometry measures light scatter and fluorescence of single cells or particles in a stream.)
The nature of assay [3]: TOR pathway RTG branch CIT2 reporter changes – S. cerevisiae, GFP fusion, multiplex flow cytometry, primary screen (AID 1870;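 active = percent response above a set limit, the screen-wide mean plus 3 SD, cut at about 130% in these data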;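 also: barcoded CIT2-GFP strain pooled with four other GFP strains with rapamycin as positive control; median GFP fluorescence per well over plate mean of DMSO wells so 100% = DMSO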). Conditions: S. cerevisiae CIT2-GFP expression, 3 h, at 10 µM, stronger effect = higher value.
Assay [4] in a line: TOR pathway LAP4-GFP level changes – S. cerevisiae, multiplex flow cytometry, primary screen (AID 1873;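 active = GFP signal, as percent of the solvent control, above the screen mean plus 3 SD, about 149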). Conditions: S. cerevisiae LAP4-GFP expression, 3 h, at 10 µM, stronger effect = higher value.
Assay [5] is described as follows: yeast AGP1-GFP level changes, GLN3 branch – cell-based, multiplex flow cytometry, S. cerevisiae, primary screen (AID 1887;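 active = GFP signal above the screen-wide mean plus 3 SD, that is over about 124.5% of the solvent control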;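 also: AGP1-GFP fusion strain of S. cerevisiae within a five-strain barcoded multiplex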). Conditions: 3 h, at 10 µM, stronger effect = higher value.
The nature of assay [6]: reduced mouse 2C T cell binding to pMHC/ICAM-1 vesicles – MLPCN validation set, flow cytometry, LFA-1/ICAM-1 modulator project, pilot screen (AID 2523;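 active = response below a set limit, under 55% cells CD8-positive and vesicle-bound, and CD8 cells' 90th-percentile brightness under 279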;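 as to vesicle binding response: mean PE anti-B7-1 fluorescence of CD8+ cells relative to row control; 100% = QL9-loaded vesicles with DMSO vehicle in the same plate row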). Conditions: 2C mouse CD8+ T cells, at 7 µM, stronger effect = lower value; double positive events: measured here: CD8+/vesicle+ event percentage.
Assay [7] concerns the target Integrin beta-1 (Homo sapiens) + Integrin alpha-4 (Homo sapiens) (UniProt P13612+P05556). Briefly: alpha4beta1 integrin LIBS antibody binding reduction – U937 cells, HUTS-21 mAb, flow cytometry, validation set, VLA-4 allosteric modulator project, pilot screen (AID 2674;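 active = inhibition above 50%, about 3 SD of the validation set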;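 also: antibody binding induced by the VLA-4 ligand LDV present at three times its Kd; 0% = LDV ligand with antibody and no compound and 100% = antibody without LDV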). The conditions noted are these: HUTS-21 LIBS mAb binding, at 6.7 µM, stronger effect = higher value.
Assay [8] in a line: calorie-restriction mimetic ROS inhibitors, yeast – validation compound set, pilot screen (AID 2706;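 active = superoxide response below 65% of plate, a cut near 3 SD across the whole screen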;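 also: yeast exposed to compound for one week at 30 degrees C before staining; 100% = mean of all compound wells on the same plate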). Conditions: S. cerevisiae aging, superoxide DHE fluorescence; at 10 µM; stronger effect = lower value.
Assay [9] deals with Beta-adrenergic receptor kinase 1 (Homo sapiens) (UniProt P25098). Briefly: GRK2 binders displacing RNA aptamer, biochemical, validation, human GRK2, bead flow cytometry (AID 488806;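 active = aptamer binding inhibition above 30%, about 3 SD of noise from non-fluorescent compounds; inactive = inhibition at or below 30%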). Conditions: bead-bound GRK2, FAM-aptamer displacement, at 10 µM, stronger effect = higher value.
Sequence of Beta-adrenergic receptor kinase 1 (Homo sapiens) (P25098 whole entry, looked up): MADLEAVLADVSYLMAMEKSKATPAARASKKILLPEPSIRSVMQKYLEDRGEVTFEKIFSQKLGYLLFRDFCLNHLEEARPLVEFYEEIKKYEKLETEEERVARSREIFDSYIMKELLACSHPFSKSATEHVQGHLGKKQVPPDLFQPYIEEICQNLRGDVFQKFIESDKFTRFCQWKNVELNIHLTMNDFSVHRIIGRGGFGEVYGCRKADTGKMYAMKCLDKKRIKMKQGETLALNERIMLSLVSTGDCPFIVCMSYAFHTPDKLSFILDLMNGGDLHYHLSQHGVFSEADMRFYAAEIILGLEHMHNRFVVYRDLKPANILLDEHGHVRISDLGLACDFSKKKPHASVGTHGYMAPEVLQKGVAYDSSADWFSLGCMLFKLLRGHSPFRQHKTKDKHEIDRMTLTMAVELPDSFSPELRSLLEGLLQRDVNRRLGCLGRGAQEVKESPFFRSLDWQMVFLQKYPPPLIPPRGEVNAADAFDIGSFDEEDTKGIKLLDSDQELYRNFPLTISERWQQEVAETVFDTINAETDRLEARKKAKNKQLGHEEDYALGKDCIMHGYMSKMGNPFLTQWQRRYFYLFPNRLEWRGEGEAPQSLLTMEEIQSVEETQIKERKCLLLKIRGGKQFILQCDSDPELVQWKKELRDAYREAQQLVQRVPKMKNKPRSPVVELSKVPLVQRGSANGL
In assay [10] the target is Beta-2 adrenergic receptor (Homo sapiens) (UniProt P07550). In words: agonist-induced loss of surface beta2AR – cell-based, FAP fluorogen, flow cytometry, validation set, pilot screen (AID 504459;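 active = percent response above 42, roughly 3 SD of non-fluorescent test compounds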;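 also: agonist-driven loss of surface beta2AR via internalization measured by FAP dye flow cytometry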). Conditions: Am2.2-beta2AR cells, at 10 µM, stronger effect = higher value.
Sequence of Beta-2 adrenergic receptor (Homo sapiens) (P07550 whole entry, looked up): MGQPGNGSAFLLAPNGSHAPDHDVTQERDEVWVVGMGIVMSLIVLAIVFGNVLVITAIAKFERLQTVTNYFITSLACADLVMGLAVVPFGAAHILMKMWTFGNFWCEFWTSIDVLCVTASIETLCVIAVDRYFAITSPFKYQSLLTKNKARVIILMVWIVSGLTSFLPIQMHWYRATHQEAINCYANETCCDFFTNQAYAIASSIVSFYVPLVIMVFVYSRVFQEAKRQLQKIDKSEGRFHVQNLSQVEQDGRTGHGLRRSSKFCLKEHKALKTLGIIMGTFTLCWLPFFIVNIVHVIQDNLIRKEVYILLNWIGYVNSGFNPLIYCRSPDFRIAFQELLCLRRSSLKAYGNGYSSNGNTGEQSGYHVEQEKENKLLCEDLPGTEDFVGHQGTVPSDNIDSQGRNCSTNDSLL
For assay [11], the target named is AP-2 complex subunit beta (Homo sapiens) (UniProt P63010). In words: beta-arrestin/AP2 interaction blockers – biochemical, validation set, GST-AP2 beads, flow cytometry, pilot screen (AID 504541;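 active = inhibition above 54%, about 3 SD of non-fluorescent compounds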;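 also: AP2 carries R879A mutation and is captured from E. coli lysate; bead-bound FITC arrestin peptide fluorescence measuring arrestin peptide binding to AP2; 0% = DMSO wells and 100% = excess unlabeled arrestin peptide control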). Conditions: FITC arrestin peptide, at 10 µM, stronger effect = higher value.
Sequence of AP-2 complex subunit beta (Homo sapiens) (P63010 whole entry, looked up, one chain of several): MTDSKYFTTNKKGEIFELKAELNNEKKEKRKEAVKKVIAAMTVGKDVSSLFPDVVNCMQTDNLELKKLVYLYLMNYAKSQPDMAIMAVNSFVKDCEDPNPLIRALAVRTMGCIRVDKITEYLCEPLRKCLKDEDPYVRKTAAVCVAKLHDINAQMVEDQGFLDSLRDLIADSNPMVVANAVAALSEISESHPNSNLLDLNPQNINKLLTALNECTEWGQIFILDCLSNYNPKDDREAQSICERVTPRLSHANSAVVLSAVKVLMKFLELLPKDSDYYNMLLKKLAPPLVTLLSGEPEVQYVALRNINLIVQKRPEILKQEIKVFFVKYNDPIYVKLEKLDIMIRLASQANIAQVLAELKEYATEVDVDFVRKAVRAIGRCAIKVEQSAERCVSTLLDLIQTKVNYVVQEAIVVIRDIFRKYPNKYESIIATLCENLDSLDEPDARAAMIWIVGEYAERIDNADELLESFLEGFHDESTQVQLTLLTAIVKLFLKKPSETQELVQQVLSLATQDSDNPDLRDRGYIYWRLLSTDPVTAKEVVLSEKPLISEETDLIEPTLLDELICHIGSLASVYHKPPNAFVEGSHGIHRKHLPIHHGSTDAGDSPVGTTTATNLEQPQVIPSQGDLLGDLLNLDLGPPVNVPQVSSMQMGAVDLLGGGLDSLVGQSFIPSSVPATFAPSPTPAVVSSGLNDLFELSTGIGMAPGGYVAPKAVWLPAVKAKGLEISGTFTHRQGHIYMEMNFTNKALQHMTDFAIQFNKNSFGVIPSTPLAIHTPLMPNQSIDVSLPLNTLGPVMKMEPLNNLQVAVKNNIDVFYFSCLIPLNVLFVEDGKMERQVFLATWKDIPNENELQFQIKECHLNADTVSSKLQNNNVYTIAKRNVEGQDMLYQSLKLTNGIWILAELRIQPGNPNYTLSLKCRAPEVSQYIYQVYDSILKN
A short description of assay [12]: cytosolic pH regulators acting via V-ATPase – S. cerevisiae, pHLuorin, HTS validation (AID 504600; in the data active = response above about 15%;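 also: plate controls were DMSO for no effect and reference compound for full effect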). Conditions: V-ATPase proton transport, at 10 µM, stronger effect = higher value.
Assay [13] has as its system anti-desmoglein-3 scFv antibody binding to human DSG3. Briefly: blockers of pathogenic pemphigus antibody–desmoglein-3 binding – biochemical, validation compound set, bead-based, flow cytometry, pilot screen (AID 588368;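 active = binding below the plate cutoff, the plate median minus 3 SD, with a reading above zero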;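 also: signal is the median channel fluorescence of bead-bound GFP antibody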). The conditions noted are these: Protein G beads, DSG3-Fc, scFv-GFP binding, at 10 µM, stronger effect = lower value.
Assay [14] relates to Botulinum neurotoxin type F light chain protease (Clostridium botulinum). Briefly: Clostridium botulinum type F light chain protease inhibitors, microsphere substrate cleavage, validation (AID 588459). Conditions: multiplex microsphere protease substrate cleavage assay, flow cytometry; at 10 µM; stronger effect = higher value.
In assay [15] the target is Botulinum neurotoxin type A (Clostridium botulinum) (UniProt P0DPI0). Briefly: BoNT/A light chain protease inhibitors, biochemical, multiplex microsphere flow cytometry, validation set (AID 588460). The conditions noted are these: at 10 µM, stronger effect = higher value.
Assay [16] addresses Lethal factor (Bacillus anthracis) (UniProt P15917). In words: Bacillus anthracis lethal factor inhibition, microsphere flow cytometry protease assay, validation at 10 µM (AID 588461). Conditions: multiplex microsphere protease cleavage assay, stronger effect = higher value.
The nature of assay [17]: Nile Red efflux blockade in pump-expressing yeast – validation compound set, multiplex, phenotypic, pilot screen (AID 588506;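 active = efflux inhibition above 0.42, the validation set average plus 4 SD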;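 also: Nile Red retained in cells so higher fluorescence means more efflux inhibition; 0 = negative control wells and 1 = enniatin B 25 µM full block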). Conditions: S. cerevisiae pump-expressing triplex, Nile Red efflux flow cytometry; at 10 µM; stronger effect = higher value.
Assay [18] concerns the target ATP-binding cassette sub-family B member 6 (Homo sapiens) (UniProt Q9NP58). In words: blockers of ABCB6-driven porphyrin uptake – K562-ABCB6 cells, flow cytometry, validation set, pilot screen (AID 588550;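 active = inhibition above the screen-wide mean plus 3 SD, about 51%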;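 also: 0% = DMSO wells and 100% = benzethonium chloride 70 µM positive control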). Conditions: K562-ABCB6 porphyrin accumulation, 1 h, at 10 µM, stronger effect = higher value.
Assay [19] is described as follows: AML differentiation inducers, ER-HoxA9 marrow cells – cell-based, GFP/MAC1 double positive, flow cytometry, validation set, primary screen (AID 588685;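 active = differentiation response of at least 50%, scaled between solvent and reference control, from cells with both markers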;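 also: compound exposure lasts four days before antibody staining and flow analysis; 0% = DMSO wells and 100% = 5 µM fulvestrant positive control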). Conditions: stronger effect = higher value.

Records with an inconclusive call do not appear. Calls of active or inactive are those of the source. Unless noted, no rule for the calls is given here.

Sequence of ATP-binding cassette sub-family B member 6 (Homo sapiens) (Q9NP58 whole entry, looked up): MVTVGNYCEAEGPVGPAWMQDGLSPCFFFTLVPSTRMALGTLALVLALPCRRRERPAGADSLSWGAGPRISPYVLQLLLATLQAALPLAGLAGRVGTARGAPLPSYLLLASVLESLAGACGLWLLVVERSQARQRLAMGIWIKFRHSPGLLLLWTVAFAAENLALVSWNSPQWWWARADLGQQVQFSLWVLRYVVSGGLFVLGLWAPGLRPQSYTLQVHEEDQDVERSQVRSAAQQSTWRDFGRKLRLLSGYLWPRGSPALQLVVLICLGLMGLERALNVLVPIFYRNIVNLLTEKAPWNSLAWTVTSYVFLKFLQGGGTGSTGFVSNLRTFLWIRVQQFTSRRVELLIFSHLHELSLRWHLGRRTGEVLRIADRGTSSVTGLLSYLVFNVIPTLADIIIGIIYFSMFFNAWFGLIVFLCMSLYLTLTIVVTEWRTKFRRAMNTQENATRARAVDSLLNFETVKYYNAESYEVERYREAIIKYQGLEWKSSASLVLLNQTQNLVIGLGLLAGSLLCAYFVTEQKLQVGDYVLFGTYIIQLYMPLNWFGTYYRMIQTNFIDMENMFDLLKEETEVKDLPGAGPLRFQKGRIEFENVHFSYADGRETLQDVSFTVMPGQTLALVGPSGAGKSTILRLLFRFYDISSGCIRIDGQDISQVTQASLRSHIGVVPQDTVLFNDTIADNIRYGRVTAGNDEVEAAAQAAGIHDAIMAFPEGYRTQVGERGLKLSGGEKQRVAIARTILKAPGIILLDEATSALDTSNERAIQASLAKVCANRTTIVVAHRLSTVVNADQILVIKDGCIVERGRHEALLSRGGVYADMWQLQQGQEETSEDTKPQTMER
Sequence of Integrin beta-1 (Homo sapiens) + Integrin alpha-4 (Homo sapiens) (P05556 whole entry, looked up): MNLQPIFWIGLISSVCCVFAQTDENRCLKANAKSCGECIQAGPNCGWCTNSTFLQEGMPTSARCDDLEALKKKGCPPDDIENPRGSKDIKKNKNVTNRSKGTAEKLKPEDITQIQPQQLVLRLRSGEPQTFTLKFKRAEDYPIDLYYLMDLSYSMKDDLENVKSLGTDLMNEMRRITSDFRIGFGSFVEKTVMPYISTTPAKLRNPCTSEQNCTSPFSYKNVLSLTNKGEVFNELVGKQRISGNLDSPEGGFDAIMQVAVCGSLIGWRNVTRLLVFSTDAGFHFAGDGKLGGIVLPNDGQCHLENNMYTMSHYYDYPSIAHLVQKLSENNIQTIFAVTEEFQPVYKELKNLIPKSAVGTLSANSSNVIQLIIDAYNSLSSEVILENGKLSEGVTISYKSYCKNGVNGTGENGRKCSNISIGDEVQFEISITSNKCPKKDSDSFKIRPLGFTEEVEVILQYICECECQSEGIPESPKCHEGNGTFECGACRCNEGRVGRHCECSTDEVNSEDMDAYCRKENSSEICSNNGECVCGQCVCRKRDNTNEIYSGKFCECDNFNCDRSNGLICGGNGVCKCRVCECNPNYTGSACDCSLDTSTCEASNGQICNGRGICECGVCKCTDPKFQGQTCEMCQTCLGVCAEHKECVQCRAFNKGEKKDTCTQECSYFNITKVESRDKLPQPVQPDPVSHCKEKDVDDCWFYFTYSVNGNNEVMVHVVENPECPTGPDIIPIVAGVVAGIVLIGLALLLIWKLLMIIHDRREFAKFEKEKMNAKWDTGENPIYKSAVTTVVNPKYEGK
Sequence of Integrin beta-1 (Homo sapiens) + Integrin alpha-4 (Homo sapiens) (P13612 whole entry, looked up): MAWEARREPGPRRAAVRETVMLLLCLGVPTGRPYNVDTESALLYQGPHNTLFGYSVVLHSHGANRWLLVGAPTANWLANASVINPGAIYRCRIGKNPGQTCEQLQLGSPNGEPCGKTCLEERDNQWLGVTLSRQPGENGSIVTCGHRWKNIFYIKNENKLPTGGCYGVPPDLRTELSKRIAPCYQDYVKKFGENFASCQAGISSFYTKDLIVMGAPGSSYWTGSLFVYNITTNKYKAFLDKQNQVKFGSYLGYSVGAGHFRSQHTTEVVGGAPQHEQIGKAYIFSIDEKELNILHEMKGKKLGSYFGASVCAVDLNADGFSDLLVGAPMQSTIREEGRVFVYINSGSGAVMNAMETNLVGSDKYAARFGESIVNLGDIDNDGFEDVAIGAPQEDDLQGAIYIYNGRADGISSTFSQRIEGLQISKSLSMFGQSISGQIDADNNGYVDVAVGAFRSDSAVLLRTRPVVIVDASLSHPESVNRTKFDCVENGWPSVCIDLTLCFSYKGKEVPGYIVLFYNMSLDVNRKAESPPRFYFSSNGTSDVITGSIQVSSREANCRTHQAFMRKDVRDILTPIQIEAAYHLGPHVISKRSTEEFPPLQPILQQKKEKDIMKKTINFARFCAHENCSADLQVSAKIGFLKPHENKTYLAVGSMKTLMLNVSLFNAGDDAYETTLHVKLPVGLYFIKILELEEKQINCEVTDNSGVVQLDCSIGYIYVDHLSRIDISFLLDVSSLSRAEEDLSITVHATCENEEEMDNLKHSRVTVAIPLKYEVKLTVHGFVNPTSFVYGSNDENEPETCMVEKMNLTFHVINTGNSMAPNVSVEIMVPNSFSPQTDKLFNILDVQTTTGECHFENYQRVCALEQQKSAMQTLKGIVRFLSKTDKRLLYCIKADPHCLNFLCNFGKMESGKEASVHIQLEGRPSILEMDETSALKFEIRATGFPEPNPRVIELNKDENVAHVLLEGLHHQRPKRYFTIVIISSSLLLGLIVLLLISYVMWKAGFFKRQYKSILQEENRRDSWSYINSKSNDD

As to `CCOC(=O)c1cc2c(cn1)[nH]c1ccccc12`, in assay [1], the percent of DMSO control GFP is 98.4% (inactive). Also, the results for the GFP response vs DMSO in [2] and in assay [4] were 103% (inactive) and 105% (inactive), respectively. The percent response of DMSO control in assay [3] was 103% (inactive). Further, the GFP response, % of DMSO in assay [5] was 94.5% (inactive). Besides, the double positive events in assay [6] amounted to 59.3%. The vesicle binding response in assay [6] is 102% (inactive). Further, the inhibition (as a rule, the drop in the measured response relative to a control, in per cent) was -7.79% (inactive) in [7]; -6.1% (inactive) in [11]; 2.3% (inactive) in assay [14]; 0.5% (inactive) in assay [15]; -1.3% (inactive) in assay [16]; -6% (inactive) in assay [18]. Besides, the superoxide response (% of plate) in assay [8] was 96.2% (inactive). In assay [9], the aptamer binding inhibition is 3% (inactive). Besides, the response was -5.72% (inactive) in assay [10] and -1.17% (inactive) in assay [12]. The binding (% of control) in assay [13] was 98.5% (inactive). Further, in [17], the efflux inhibition (fraction of control) is -0.39 (inactive). In assay [19], the differentiation response is -1.65% (inactive).
As for `CN1C2CCC1CC(OC(=O)CCN1CCCC1)C2` (stereo not given), in [1], the percent of DMSO control GFP is 105% (inactive). Moreover, the GFP response vs DMSO in assay [2] was 105% (inactive); in assay [4] it was 115% (inactive). The percent response of DMSO control in assay [3] is 107% (inactive). Also, the GFP response, % of DMSO in [5] was 113% (inactive). The compound also returned a double positive events in assay [6] of 61.6%. For the same compound, the vesicle binding response in [6] was 194% (inactive). Moreover, the inhibition in assay [7] was 8.25% (inactive); in assay [11] it was 33.9% (inactive); in [14], 3.2% (inactive); in assay [15], 1.3% (inactive); in [16] it was 1.5% (inactive); in assay [18] it was 0% (inactive). Moreover, the superoxide response (% of plate) in [8] is 98.4% (inactive). In addition, the aptamer binding inhibition in assay [9] is 4% (inactive). Moreover, the response in assay [10] is -8.97% (inactive); in [12], -1.35% (inactive). For the same compound, the binding (% of control) in assay [13] is 107% (inactive). Further, in assay [17], the efflux inhibition (fraction of control) was 0.08 (inactive). In addition, in assay [19], the differentiation response is -0.06% (inactive).
With `O=c1c2ccccc2nc(/C=C/c2ccc3c(c2)OCO3)n1-c1ccccc1`, the percent of DMSO control GFP in assay [1] was 102% (inactive). Further, the GFP response vs DMSO in assay [2] is 105% (inactive); in [4], 110% (inactive). Besides, in assay [3], the percent response of DMSO control is 100% (inactive). In addition, in assay [5], the GFP response, % of DMSO was 98.9% (inactive). This compound also gave a double positive events in [6] of 59.9%. Besides, in [6], the vesicle binding response was 140% (inactive). Besides, the inhibition in assay [7] was 1.44% (inactive); in [11] it was -1.43% (inactive); in assay [14], -0.7% (inactive); in [15], 0.6% (inactive); in [16], -5% (inactive); in assay [18], 0% (inactive). Further, the superoxide response (% of plate) in assay [8] was 90.1% (inactive). Besides, the aptamer binding inhibition in assay [9] is 4% (inactive). For the same compound, the response in assay [10] is -4.14% (inactive); in assay [12] it was -7.21% (inactive). Further, the binding (% of control) in assay [13] was 106% (inactive). Moreover, in [17], the efflux inhibition (fraction of control) is 0.33 (inactive). The differentiation response in [19] was 7.82% (inactive).
